Experimental data as given in PubChem BioAssay.
Calls of active or inactive are those of the source. The rule behind the calls is not given here.

Assay: Cy5 fluorescence quenching or enhancement artefacts, artefact control for HCV NS3 helicase inhibitor project, biochemical, LOPAC1280 (AID 687037)
Conditions: Cy5-DNA-NS3h complex fluorescence interference counterscreen

Structure (SMILES) | fluorescence ratio (interference)
CCCC(=O)NCCc1c2n(c3ccc(OC)cc13)CCCc1ccccc1-2 | 1 (inactive)
Cn1ccnc1 | 0.9 (inactive)
Nn1nnc2ccccc21 | 1 (inactive)
CCCn1c(=O)c2[nH]c(-c3ccc(S(=O)(=O)O)cc3)nc2n(CCC)c1=O | 1 (inactive)
C[C@H](O)C(=O)C1=Nc2c(nc(N)[nH]c2=O)NC1 | 0.9 (inactive)
NC1(C(=O)O)CCc2cc(C(=O)O)ccc21 (stereo unspecified) | 1 (inactive)
Nc1nc(Cl)nc2c1ncn2[C@@H]1O[C@H](CO)[C@H](O)C1O (stereo partly specified) | 1 (inactive)
N[C@H](C(=O)O)[C@H](O)C(=O)O | 1 (inactive)
C=C1C(=O)O[C@@H]2[C@H]3O[C@]3(C)CCC=C(C)CC[C@@H]12 | 1 (inactive)
C[C@@H]1C(=O)NC2=Nc3cccc(Cl)c3CN21 | 1 (inactive)
CCNC(=O)[C@H]1O[C@@H](n2cnc3c(N)nc(NCCc4ccc(CCC(=O)O)cc4)nc32)C(O)[C@H]1O (stereo partly specified) | 1 (inactive)
Cc1nc(N=Nc2ccc(S(=O)(=O)O)cc2S(=O)(=O)O)c(COP(=O)(O)O)c(C=O)c1O | 1 (inactive)
O=C(Nc1cccc(C(=O)Nc2ccc(S(=O)(=O)O)c3cc(S(=O)(=O)O)cc(S(=O)(=O)O)c23)c1)Nc1cccc(C(=O)Nc2ccc(S(=O)(=O)O)c3cc(S(=O)(=O)O)cc(S(=O)(=O)O)c23)c1 | 1.1 (inactive)
Nc1nc2[nH]c(=O)cnc2c(=O)[nH]1 | 1 (inactive)
N[C@@H](Cc1cnc[nH]1)C(=O)O | 1.1 (inactive)
CC1(C)CCC(NC(=O)[C@@H](N)CCC(=O)O)CC1 | 1 (inactive)
